# Results filed as inconclusive are left out. Activity calls are given as the source filed them. The calls were made as follows: active = hit-call score of the fitted dose curve at least 0.9, where 1 is the maximum; inconclusive = response in the unintended direction; inactive = score below 0.9.
# Target: human CYP2C9, CYP2C9 (gene 1559) (UniProt P11712)
# Experiment: NVS_ADME_hCYP2C9: NovaScreen (NVS) CYP450-related Enzyme Activity (ADME) Assay for human CYP2C9 (AID 2283108)
# Experimental: NVS_ADME_hCYP2C9 is a biochemical, single-readout assay that uses extracted gene-proteins from SF9 in a cell-free assay. Measurements were taken 0.75 hour after chemical dosing in a 96-well plate.NVS_ADME_hCYP2C9 is one of one assay component(s) measured or calculated from the NVS_ADME_hCYP2C9 assay. It is designed to make measurements of enzyme activity, a form of enzyme reporter, as detected with fluorescence intensity signals by Fluorescence technology.Data from the assay component NVS_ADME_hCYP2C9 was analyzed into 1 assay endpoint. This assay endpoint, NVS_ADME_hCYP2C9, was analyzed in the positive analysis fitting direction relative to Acetonitrile as the negative control and baseline of activity. Using a type of enzyme reporter, loss-of-signal activity can be used to understand changes in the enzymatic activity as they relate to the gene CYP2C9. Furthermore, this assay endpoint can be referred to as a primary readout, because this assay has produced multiple assay endpoints where this one serves a enzymatic activity function. To generalize the intended target to other relatable targets, this assay endpoint is annotated to the cyp intended target family, where the subfamily is xenobiotic metabolism.
# Binding assays used specific radioligands (tritiated, iodinated) with non-radioactive competitive displacement ligands in agonist or antagonist protocols (as indicated) and various reference compounds and inhibitors to titrate specific binding to receptors and transporters. Most enzyme assays (CYPs, kinases, phosphatases, proteases, HDACs) used recombinant protein and specific substrates (fluorescence mostly, some colorimetric and radioactive) and inhibitors, followed by a biochemical separation of substrate and product. All assays for the biochemical HTS were initially run in duplicate at a single concentration (10 uM for CYP450 assays and 25 uM for all others). […] Each assay was run with positive and negative controls, and concurrent controls on every plate. The follow-up (secondary) screen tested active chemical-pairs in concentration series, as well as a few additional assays not tested in the primary screen, some selected negative inactives, and several cases re-run in the concentration series for confirmatory purposes.
# Sequence of human CYP2C9, CYP2C9 (gene 1559) (P11712 whole entry, looked up): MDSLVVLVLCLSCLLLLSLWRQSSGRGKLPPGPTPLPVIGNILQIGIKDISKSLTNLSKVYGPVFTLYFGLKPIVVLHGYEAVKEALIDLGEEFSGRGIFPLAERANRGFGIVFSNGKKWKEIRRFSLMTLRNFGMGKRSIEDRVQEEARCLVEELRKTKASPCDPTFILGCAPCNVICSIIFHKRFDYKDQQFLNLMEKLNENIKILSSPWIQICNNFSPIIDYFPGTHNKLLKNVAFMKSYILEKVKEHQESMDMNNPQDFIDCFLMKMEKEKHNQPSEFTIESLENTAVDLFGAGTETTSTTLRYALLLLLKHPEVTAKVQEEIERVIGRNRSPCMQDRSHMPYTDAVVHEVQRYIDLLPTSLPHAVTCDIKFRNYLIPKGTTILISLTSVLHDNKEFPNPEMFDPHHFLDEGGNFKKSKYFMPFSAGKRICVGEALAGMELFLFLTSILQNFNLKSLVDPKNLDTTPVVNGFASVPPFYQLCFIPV
SMILES,outcome,AC50
OC(Cn1cncn1)(Cn1cncn1)c1ccc(F)cc1F,inactive,
CCN(CC)C(=S)SSC(=S)N(CC)CC,,3.12 µM (active)
CC[C@H](C)C(=O)O[C@H]1C[C@H](O)C=C2C=C[C@H](C)[C@H](CC[C@@H](O)C[C@@H](O)CC(=O)O)[C@H]21,inactive,
CCCCCCCC/C=C\CCCCCCCC(=O)OC[C@@H](O)[C@H]1OC[C@H](O)[C@H]1O,,16.5 µM (active)
CC(C)C(=O)Nc1ccc([N+](=O)[O-])c(C(F)(F)F)c1,inactive,
C=CCc1cc(S(=O)(=O)c2ccc(O)c(CC=C)c2)ccc1O,,0.118 µM (active)
c1ccc(C(O[C@@H]2CCCN(CCc3ccc4c(c3)OCO4)C2)c2ccccc2)cc1,,6.98 µM (active)
Cc1nccn1-c1ccc(Sc2cccc(C3(C(N)=O)CCOCC3)c2)cc1,,5.01 µM (active)
CCCCCCCCCC,,15.1 µM (active)
CCCOc1ccc(S(=O)(=O)N2CCN(CC)CC2)cc1-c1nc2c(CC)n(Cc3ccccn3)nc2c(=O)[nH]1,,2.98 µM (active)

# From PubChem BioAssay (EPA / NIEHS)
